Laboratory results as given in the supplement of paper PMC6555819.

Test system: RARa homodimer (NR concentration 270 nM)
Assay: PBM binding z-score (relative to random genomic background probes); higher = stronger binding; sequences stand for … in GC…GCGATTGACAGCGTAGAATGAAGG
How it was run: (§1)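 Custom Agilent 4×180K protein-binding microarrays carried double-stranded probes, each with a 34-nt variable region. These regions held direct-repeat seeds, single-nucleotide variants, half-site ablations and random human genomic background sequences. Ligand-free nuclear receptor dimers were incubated on the arrays for 1 h, antibodies against each partner (one per run) detected binding, and scanned fluorescence was regression-normalized. Binding z-scores take the random background probes as reference.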

Sequence | PBM binding z-score
CAAACTAGGTTAAGAGGTCAAAGTCCGCTTCCCG | 2.19
CGTCCAAGGTCAGCAGGTCCGTGAAAGCGACGTG | 0.18
CGTCATAGTTCAACTAAGGTAACGTAAAGCACGC | 1.04
ACCTCTAGGTAAAAGTTCAGTGAATCCCGAGGAT | 0.0645
GCATATAGGTAATACAAGGTGAAAGCCCGATTGT | 0.0827
CGAACTAGGTCATTGACAGTACAGTGAATAGTAA | 0.0313
AGTCAAAGTTCATTAGGTAACGTAAGATTCAGCT | 1.92
TCTTGTAGATCAACCGGAGGTTAAGAAAGATCGA | -0.186
CGAACTAGGTCAGAACAGGCCAGTGAAGGATGAT | -0.387
ATCTCTAGGTAAGACTCAGTTCAGTTAAGAACGC | 1.6
AGAATGAGCTTACCAAAGATCAGGGAAACGCTTG | -0.255
GATACAGGATCAAGGCCAGAGTACGCGTATTGAT | -0.179
CGAACTAGGTCAGAACAGGACTGTGAAGGATGAT | 0.123
GCTGCTAGGGCAACTGATGGTCAGCTAAAGCTCG | -1.23
CTCGAAAGGTCGTGCTCGGGTGAGTATACCAAAC | -0.17
GCTTGTAGATCAAGGTTAAGACAGACTAAGCTAA | -0.104
TCTATTAGCTGATTAGGGCAACCGAAACAGCGGA | -0.337
ACTTACGGGTCAAAGAGGTTATAGCACGCGTATA | 1.4
TCTAGTTGGTCAAAGGACACACACTCGAAATGCG | 1.12
GCTGCTAGCTCAGGTTGGTCAGCTAACGGGTACG | -2.27

Sequence | PBM binding z-score
GCTGCTAGGTCAACTGATGGGCAGCTAAAGCTCG | -0.663
CGGACTGGGGCATAAGGTTACCATAAGCCAGCCC | -0.515
CCTACTGGGCCAAAGGTCATTGCTTCCAATGCTC | 0.417
TCTATCAGTTGATTAGGGCAACCGAAACAGCGGA | -0.12
TCGAGTAGGTGAGGGGCATTCAGAATGGCGTCGA | -0.832
CCGAATGGGGCATAAGGTTACCATAAGCCAGCCC | -0.315
CGTCCAAGGTCAATGCTAGGTCCGTGAAAGCATT | 1.32
CCGACTGGGGCAGAAAGGTTATCATACCATCCGG | -0.196
AGAATGAGGTTACCAAAGAGCAGGGAAACGCTTG | -0.396
TCTTGTAGAGCAGCAGGTTAAGAAAGCTGGCCAA | -0.879
CAAACTAGATCACAGAGGTCAAAGTCCGTGCGTA | 2.65
CCTACAGGGCCATTCAGAGGTCATTGATCATATG | 0.639
CGAACTAGCTCATTGACAGGACAGTGAATAGTAA | 0.183
GGAACGAGGGCATTCGGGTTGATAGCATGGCGAT | -0.569
CTCGAAAGGTCCTGCTCAGGTGAGTATACCAAAC | -0.103
AGAATGAGGATATACGTAGATCAGGGAAGAAAGT | 0.32
ATCGAAAGGTCTAGGTGAGTATAGAGAAAGGGAA | 0.837
TTACCAAGGTGAGCTGAGGTCGTTGATCCAACTC | -1.01
GATACAGAGTCAAGGCCAGAGTACGCGTATTGAT | -1.07
CGTCCAAGGTCAGAGAGATCAGTGAATGCCGAGT | -0.15

Test system: RARb:RXRa (NR concentration 270 nM, RXRa partner concentration 90 nM)
Assay: as above
How it was run: as §1

Sequence | PBM binding z-score
CAAACTAGGTTAAGAGGTCAAAGTCCGCTTCCCG | 4.23
CGTCCAAGGTCAGCAGGTCCGTGAAAGCGACGTG | 4.86
CGTCATAGTTCAACTAAGGTAACGTAAAGCACGC | 3.59
ACCTCTAGGTAAAAGTTCAGTGAATCCCGAGGAT | 2.08
GCATATAGGTAATACAAGGTGAAAGCCCGATTGT | 0.234
CGAACTAGGTCATTGACAGTACAGTGAATAGTAA | 3.67
AGTCAAAGTTCATTAGGTAACGTAAGATTCAGCT | 4.7
TCTTGTAGATCAACCGGAGGTTAAGAAAGATCGA | 0.743
CGAACTAGGTCAGAACAGGCCAGTGAAGGATGAT | 2.97
ATCTCTAGGTAAGACTCAGTTCAGTTAAGAACGC | 0.431
AGAATGAGCTTACCAAAGATCAGGGAAACGCTTG | -0.501
GATACAGGATCAAGGCCAGAGTACGCGTATTGAT | 0.164
CGAACTAGGTCAGAACAGGACTGTGAAGGATGAT | 2.71
GCTGCTAGGGCAACTGATGGTCAGCTAAAGCTCG | 1.56
CTCGAAAGGTCGTGCTCGGGTGAGTATACCAAAC | 3.98
GCTTGTAGATCAAGGTTAAGACAGACTAAGCTAA | 0.893
TCTATTAGCTGATTAGGGCAACCGAAACAGCGGA | 0.444
ACTTACGGGTCAAAGAGGTTATAGCACGCGTATA | 3.99
TCTAGTTGGTCAAAGGACACACACTCGAAATGCG | 2.02
GCTGCTAGCTCAGGTTGGTCAGCTAACGGGTACG | -0.463

Sequence | PBM binding z-score
GCTGCTAGGTCAACTGATGGGCAGCTAAAGCTCG | 4.1
CGGACTGGGGCATAAGGTTACCATAAGCCAGCCC | 1.78
CCTACTGGGCCAAAGGTCATTGCTTCCAATGCTC | 4.49
TCTATCAGTTGATTAGGGCAACCGAAACAGCGGA | 0.747
TCGAGTAGGTGAGGGGCATTCAGAATGGCGTCGA | 0.965
CCGAATGGGGCATAAGGTTACCATAAGCCAGCCC | 1.79
CGTCCAAGGTCAATGCTAGGTCCGTGAAAGCATT | 4.91
CCGACTGGGGCAGAAAGGTTATCATACCATCCGG | 1.68
AGAATGAGGTTACCAAAGAGCAGGGAAACGCTTG | 2
TCTTGTAGAGCAGCAGGTTAAGAAAGCTGGCCAA | -0.156
CAAACTAGATCACAGAGGTCAAAGTCCGTGCGTA | 4.05
CCTACAGGGCCATTCAGAGGTCATTGATCATATG | 3.47
CGAACTAGCTCATTGACAGGACAGTGAATAGTAA | -0.386
GGAACGAGGGCATTCGGGTTGATAGCATGGCGAT | 1.86
CTCGAAAGGTCCTGCTCAGGTGAGTATACCAAAC | 1.06
AGAATGAGGATATACGTAGATCAGGGAAGAAAGT | -0.448
ATCGAAAGGTCTAGGTGAGTATAGAGAAAGGGAA | 1.71
TTACCAAGGTGAGCTGAGGTCGTTGATCCAACTC | 1.93
GATACAGAGTCAAGGCCAGAGTACGCGTATTGAT | 0.288
CGTCCAAGGTCAGAGAGATCAGTGAATGCCGAGT | 4.62
